This is an account of results in ChEMBL document CHEMBL3988442, “University of Dundee, Small-Polar-MMV Screening Library” (2021).

Screen size: about 69,000 compounds; about 420 (0.61%) showed an effect of 50% or more. This is one part of a sample in which strong results are shown more often than they occur.

The experiment addresses T1, Histidine--tRNA ligase (Leishmania infantum) (UniProt A4I591).
T1 sequence (whole entry): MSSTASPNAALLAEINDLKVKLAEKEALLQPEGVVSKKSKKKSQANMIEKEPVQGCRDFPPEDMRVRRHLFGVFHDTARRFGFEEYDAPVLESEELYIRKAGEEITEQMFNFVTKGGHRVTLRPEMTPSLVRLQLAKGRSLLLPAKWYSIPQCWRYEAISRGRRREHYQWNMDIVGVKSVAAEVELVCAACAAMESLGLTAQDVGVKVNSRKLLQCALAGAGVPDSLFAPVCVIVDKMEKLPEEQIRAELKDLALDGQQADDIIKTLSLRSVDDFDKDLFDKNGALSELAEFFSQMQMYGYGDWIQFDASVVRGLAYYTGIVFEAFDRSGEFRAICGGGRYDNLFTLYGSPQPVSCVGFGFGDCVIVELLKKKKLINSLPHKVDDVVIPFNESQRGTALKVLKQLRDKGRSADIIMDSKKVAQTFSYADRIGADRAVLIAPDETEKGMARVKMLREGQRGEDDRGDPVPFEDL
Description: Leishmania infantum Histidine tRNA synthetase (LdHisRS). The experiment is classed as functional. Also on record: scale not given: in the data most compounds retested in dose-response had high values. Particulars: 30 µM.
Consider `Cc1ccc(CN2CCC[C@@H]3CN(C(=O)c4ccco4)C[C@@H]32)o1`, for which the Percent Effect turned out to be 15.5%.
For the compound `Cn1nc2c(cc1=O)CN(c1ncnc3sccc13)CC2`, the Percent Effect amounted to 100%.
The same measure for `COCCC(=O)N1C[C@@H]2COC[C@]2(COCc2cccnc2)C1`: 10.7%; for `CC(=O)N1CCN(C(=O)C(C)Nc2ccc3ncsc3c2)CC1` (stereo not given): 28.9%; for `CN(C)C(=O)[C@H]1C[C@@H]2CN(c3ncccn3)C[C@H]1O2`: 22.2%.
Turning to `Cc1nnc(NCC(c2ccco2)N2CCCC2)c(C#N)c1C` (stereo not given), the Percent Effect was determined as 60.3%.
Then `CCCC(=O)N1CC[C@@H]2[C@H](CC1)N(Cc1cccnc1)CCS2(=O)=O`, with 17.3%; and `Cc1nn(C)c(C)c1-c1c(-c2ccccc2)ncn1[C@H](CO)C(=O)O`, with 1.57%; and `COCCC(=O)N1C[C@H]2CCC[C@@]2(COC)C1`, with 5.77%.
`Cn1cccc(NC(=O)NCc2cccc(CO)c2)c1=O`: the Percent Effect turned out to be 55%.
Take `Cc1noc(C)c1CN1CCc2nn(C(C)C)c(=O)cc2C1`: the Percent Effect stood at 53%.
Consider `Cc1nnc(NCC(c2cccs2)N2CCCC2)c(C#N)c1C` (stereo not given), for which the Percent Effect came out at 32.9%.
Turning to `Cc1ncsc1CN1C[C@@H]2COC[C@]2(C(=O)NC2CC(F)(F)C2)C1`, the Percent Effect was found to be 20%.
Then `Cc1ccoc1C(=O)N1CC[C@H]2[C@@H]1CCC(=O)N2c1cccnc1`, with 23%; and `O=C1CC[C@]2(CC[C@@H](NC3CCOCC3)CC2)N1Cc1ccccc1`, with 7.77%.
The same measure for `COCCN(C)C(=O)c1nc2c(s1)CCCN2c1ncccn1`: 17.5%; for `CC(=O)N1CCCCC[C@@H]2[C@@H]1[C@H](c1cccc(F)c1)CN2CCC(N)=O`: 13%.
Turning to `Cc1ccc(C)c(OC(C)C(=O)NCc2cccnc2)c1` (stereo not given), the Percent Effect amounted to 0%.
Turning to `Cc1cccc(C(=O)N2C[C@@H]3CCN(c4cccnc4)C[C@@H]3C2)c1`, the Percent Effect is 6.57%.
The same measure for `COCCN1CCCn2cnc(CNC(=O)N(C)C)c2C1`: 9.4%; for `CCn1nc(C)c(CN(CCOC)C(=O)c2ccccc2N(C)C)c1C`: 21.7%; for `CC(C)CCC(=O)Nc1ccc2oc(=O)n(CCN(C)C)c2c1`: 27.7%.
Consider `COCc1nc2cc(NCc3scnc3C)ccc2o1`, for which the Percent Effect stood at 54.5%.
Regarding `OCCN1CCC2(CCc3cc(-c4ccoc4)ccc32)CC1`, the Percent Effect worked out at 24%.
As to `COc1cccc(CN(C)C(=O)CN2CC(n3nc(C)cc3C)C2)c1`, the Percent Effect amounted to 62.9%.
Turning to `NC(=O)c1ccc(N2CCCCC2)c(NC(=O)c2cc(Br)ccc2F)c1`, the Percent Effect was 36.8%.
The same measure for `O=S(=O)(N1CCCC1)N1CC[C@H](c2ccccc2)[C@H]2NCCCC[C@H]21`: 26.3%.
As to `Cn1cccc1C(=O)N1CC[C@H]2[C@H]1CCN2CC1CCOCC1`, the Percent Effect was 24.6%.
As for `CC(=O)N1CCCCC1c1nnc2n1CCNC2` (stereo not given), the Percent Effect came to 2.76%.
Then `Cc1nnc(NC(=O)NCc2ccoc2)s1`, with 7.69%.
On to `COc1cc(N2C[C@H](C(=O)N3CCCC3)[C@@H]3CCO[C@@H]3C2)ncn1`, for which the Percent Effect came out at 8.06%.
Then `c1ncc2c(n1)CN(Cc1nc(-c3ccoc3)no1)CC2`, with 34.9%.
Then `Cc1cccc(CN2C[C@@H]3CN(C4CCOCC4)C[C@@H]3C2=O)c1`, with 19.7%; and `CCC(=O)Nc1cc(Br)cn(C)c1=O`, with 103%.
Then `COCCN1C(=O)[C@H]2CC[C@@H]1CN(C(=O)COc1ccc(F)c(Cl)c1)C2`, with -13.3%; and `CCOc1ccc(CN2CCN(CCOC)[C@@H]3CS(=O)(=O)C[C@@H]32)cc1`, with 25%; and `Cc1cc(NC(=O)CN2CCc3nn(C)c(=O)cc3C2)no1`, with 100%.
In the case of `COCCN(C)C(=O)c1nc2c(s1)CCCN2C`, the Percent Effect turned out to be 24.6%.
Then `CN(Cc1ccc2c(c1)OCO2)C(=O)c1ccc(=O)n(C)c1`, with 5.33%; and `Cc1csc([C@@H]2C[C@@H]3CCN(C(=O)c4cc(C)on4)C[C@H]3O2)n1`, with 18.4%.
Then `O=C1O[C@@H]2CN(Cc3cc4ccccc4s3)C[C@@H]2N1Cc1ccccn1`, with 2.67%; and `COCC(=O)N1CCC2(CC1)NC(=O)[C@H]1CN(C(=O)N(C)C)C[C@H]12`, with 25.2%.
Regarding `CN(C)c1ncccc1N(C)C(=O)Cn1cc(-c2ccccc2)nn1`, the Percent Effect was 0%.
Regarding `O=C(c1ccc(S(=O)(=O)NC2CCC2)cc1)N1CC[C@H]2CNC[C@H]21`, the Percent Effect came to -8.06%.
Take `O=C(NCc1ccccn1)[C@]12COC[C@H]1CN(Cc1cccnc1)C2`: the Percent Effect was 11.1%.
The same measure for `Cn1ncc2c1NC(=O)CC2c1ccccc1Br` (stereo not given): -2.5%; for `CCc1ccccc1OCCN(C)C(=O)CN1CCCC1`: 22.2%.
As for `CCOc1nnc(CNC2CCCN(c3ccc(C)nn3)C2)s1` (stereo not given), the Percent Effect was 54.8%.
Then `CNc1cc(-c2ccccc2CN)c2cc[nH]c2n1`, with 80.7%; and `CN(C)CCN1CCO[C@@H]2CN(C(=O)Cc3ccsc3)CC[C@@H]2C1`, with 10%; and `CN1C(=O)[C@H]2CC[C@@H]1CN(C(=O)c1nnc3n1CCCCC3)C2`, with 17.8%.
Then `O=C([C@@H]1CCO[C@@H]2CCN(CC3CC3)C[C@H]21)N1CCCCO1`, with 17.9%; and `CN1CCO[C@@H]2CN(C(=O)NCc3ccccc3)CC[C@@H]2C1`, with 4.54%; and `CCCn1nc2c(cc1=O)CN(Cc1nc(C)c(C)o1)CC2`, with 13.2%.
The same measure for `CC(C)c1nccn1-c1cccc(C2CCCN(C3CCCC3)C2)n1` (stereo not given): 22.9%.
